# Measurements published in the supplement of paper PMC7830784.
# Test system: Brugia pahangi adult female
# Assay: IC50 motility inhibition on day 3
# Conditions: 3 days
# Method: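 Single adult female Brugia pahangi worms in 24-well plates (RPMI-1640, 5% FBS, 37 °C) were treated with 10 µM of each compound from a 2121-drug library (4 replicates; 1% DMSO vehicle and 10 µM auranofin controls). Motility was recorded with WormAssay dark-field imaging, and % inhibition of motility on day 3 is relative to vehicle. IC50 values for selected hits come from a 6-point dilution series (30 to 0.1 µM) fitted in GraphPad Prism.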
row,SMILES,IC50 motility inhibition on day 3
1,Cc1cc(C2CCCCC2)n(O)c(=O)c1 [ciclopirox olamine],0.287 µM
2,O=[N+]([O-])c1ccc(O)c2ncccc12 [nitroxoline],6.7 µM
3,Oc1c(I)cc(I)c2cccnc12 [iodoquinol],1.9 µM
4,CCCCCCCCCCCCCCCC[N+](C)(C)CCN(Cc1ccc(OC)cc1)c1ncccn1 [thonzonium bromide],1.07 µM
5,CCCCCCCCCCCCCCCC[N+](C)(C)C [cetrimonium bromide],6.16 µM
6,Clc1ccc(COC(Cn2ccnc2)c2ccc(Cl)cc2Cl)c(Cl)c1 (stereo not given) [miconazole nitrate],3.3 µM
7,Clc1ccccc1C(c1ccccc1)(c1ccccc1)n1ccnc1 [clotrimazole],5.5 µM
8,Oc1ccc(Cl)c2cccnc12 [cloxyquin],4.9 µM
9,Clc1ccc(CSC(Cn2ccnc2)c2ccc(Cl)cc2Cl)cc1 (stereo not given) [sulconazole nitrate],4.62 µM
10,Oc1c(Cl)cc(Cl)c2cccnc12 [chloroxine],0.803 µM
